Results from PubChem BioAssay AID488969 (Vanderbilt High Throughput Screening Facility, 2010).
Over roughly 110,000 compounds, “z-score” has its median near -0.1; the highest 2% begin near 2. This is one part of a sample in which the highest values are shown more often than they occur. The source made the active and inactive calls.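 The calls were made as follows: active = z-score in the third read window above 3 or below -3; inactive = the rest.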

target: Metabotropic glutamate receptor 8 (Rattus norvegicus) (UniProt P70579); assay: mGluR8 Gi/Go-coupled signaling modulation – cell-based, rat, thallium flux, HTS, primary screen (AID 488969); conditions: HEK293 rat mGluR8, GIRK (G protein-gated inwardly rectifying potassium channel) thallium flux, FluoZin2; at 10 µM; stronger effect = higher value; submaximal glutamate (EC20) added with thallium
Sequence (P70579 whole entry, looked up): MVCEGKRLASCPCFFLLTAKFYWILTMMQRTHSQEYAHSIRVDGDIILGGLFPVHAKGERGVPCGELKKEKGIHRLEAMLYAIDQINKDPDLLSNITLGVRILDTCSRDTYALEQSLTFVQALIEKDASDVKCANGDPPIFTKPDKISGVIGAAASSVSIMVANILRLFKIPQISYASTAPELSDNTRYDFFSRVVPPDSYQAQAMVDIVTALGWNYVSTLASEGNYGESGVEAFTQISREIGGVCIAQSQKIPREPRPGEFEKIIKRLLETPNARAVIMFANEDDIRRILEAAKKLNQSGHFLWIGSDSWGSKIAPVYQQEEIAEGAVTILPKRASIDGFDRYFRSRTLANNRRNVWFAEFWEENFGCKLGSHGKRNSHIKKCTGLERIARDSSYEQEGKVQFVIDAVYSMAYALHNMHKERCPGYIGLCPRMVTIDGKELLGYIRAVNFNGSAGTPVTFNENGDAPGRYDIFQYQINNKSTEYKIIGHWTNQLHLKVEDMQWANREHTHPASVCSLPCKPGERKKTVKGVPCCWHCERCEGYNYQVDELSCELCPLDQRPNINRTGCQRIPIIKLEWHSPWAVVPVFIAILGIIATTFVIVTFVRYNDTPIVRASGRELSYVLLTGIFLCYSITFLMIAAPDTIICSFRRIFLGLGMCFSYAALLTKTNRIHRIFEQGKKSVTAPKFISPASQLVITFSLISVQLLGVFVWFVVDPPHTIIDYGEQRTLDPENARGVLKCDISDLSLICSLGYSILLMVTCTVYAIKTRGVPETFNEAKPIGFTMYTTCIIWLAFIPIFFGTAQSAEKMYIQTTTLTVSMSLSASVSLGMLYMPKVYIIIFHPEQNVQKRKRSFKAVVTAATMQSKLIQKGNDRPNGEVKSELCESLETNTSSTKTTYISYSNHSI

Compound | z-score
CCOc1ccc(C(F)(F)F)cc1NC(=O)c1ccc(OC)c([N+](=O)[O-])c1 | 0.372
CCOC(=O)C1CCN(C(=O)c2cc(OCC)c(OCC)c(OCC)c2)CC1 | 0.856
CN1CCN(C(=O)c2cc(-c3ccccc3)on2)CC1 | 0.0853
O=C(CSc1ccc2nnc(-c3ccc(Cl)cc3)n2n1)N1CCCc2ccccc21 | 0.00121
C=CCn1c(=N)n(CC(=O)c2ccc(Br)s2)c2ccccc21 | -1.22
Cc1cccc(C)c1OCCCN1CCCC1 | 0.0506
COc1ccc(Nc2ncnc3c2cnn3Cc2ccccc2)cc1 | -1.73
COc1ccc(OCc2ccc(C(=O)NN)cc2)cc1 | 0.222
CC(=O)Nc1ccc(Oc2ncccn2)cc1 | 7.84 (active)
CC1=NN(C(=O)c2ccc(C)cc2)C(O)(C(F)(F)OC(F)(F)F)C1 (stereo not drawn) | -0.0203
COc1ccccc1CNS(=O)(=O)c1c(C)[nH]c(=O)[nH]c1=O | 0.0871
CCCCn1nnc(NC(=S)NC(=O)c2cccs2)n1 | 0.0688
C=CCN(CC=C)C(=S)NCCc1ccc(OC)c(OC)c1 | -0.0119
Cn1c(NC(=O)Cc2ccc(F)cc2)cc(=O)n(C)c1=O | 2.79
CCCc1cc(-c2nc(-c3ccc(Cl)cc3)cs2)ccn1 | -0.136
COc1cc(C(=O)OCC(=O)c2c[nH]c3ccccc23)ccc1OCC(=O)N1CCOCC1 | 0.0746
CCOc1ccc(/C=C/C(=O)Nc2ccc(N3CCOCC3)cc2)cc1 | -0.494
CCCCNC(=O)c1ccccc1NC(=O)CN(c1ccccc1)S(=O)(=O)N(C)C | 2.11
COc1ccc(C(=O)NC(=S)Nc2ccccc2N2CCCCC2)cc1[N+](=O)[O-] | 0.366
CCOc1ccc(OCCNC2CCCC2)cc1 | 0.0455
O=C1CCCN1CN(C(=O)c1ccc2c(c1)OCO2)c1cccc(Cl)c1 | -0.21
CCOC(=O)c1ccccc1NC(=O)COC | -0.129
O=S(=O)(NCc1cccnc1)c1cccc2cccnc12 | -0.0796

Compound | z-score
CC(NS(=O)(=O)c1ccccc1)C(=O)Nc1ccc(S(N)(=O)=O)cc1 (stereo not drawn) | 0.246
N#Cc1cn(-c2ccccc2)nc1-c1ccco1 | -0.0798
C=CCn1c(=S)[nH]c2ccccc2c1=O | 13.6 (active)
FC(F)Sc1ccc(-n2cc(-c3ccccc3)[n+]3c2CCC3)cc1 | -0.0431
CCCCc1ccc(S(=O)(=O)NCCc2ccncc2)cc1 | 0.298
CC(=O)c1ccc(OC(=O)N(c2ccccc2)c2ccccc2)cc1 | 2.99
CCN(CC)S(=O)(=O)c1ccc(NC(=O)c2cc(C(=O)OC)cc([N+](=O)[O-])c2)cc1 | -0.729
Cc1ccc(OCC(=O)N2N=C(C(F)(F)F)CC2(O)C(C)(C)C)cc1C (stereo not drawn) | 3.56 (active)
CCCc1nc(SCC(=O)N2CCC(Cc3ccccc3)CC2)c2c(=O)n(C)c(=O)n(C)c2n1 | 1.98
COCc1nnc(NC(=O)CCSc2ccccc2)s1 | -0.0854
COc1ccc(CNC(=O)C/C(C)=N/NC(=O)Cc2ccc(OC)c(OC)c2)cc1 | 0.123
CN1CCc2nc(SCc3ccc(Cl)cc3)c(C#N)c(-c3cccs3)c2C1 | 0.101
CCCCOC(=O)c1ccc(NC(=S)NC(=O)c2c(Cl)cnn2CC)cc1 | 8.06 (active)
CCOC(=O)N1CCC(NC(=O)C2CCN(c3ccc(N4CCOCC4)nn3)CC2)CC1 | -0.202
CCOC(=O)C1=C(CC)Nc2ccccc2N=C1NC(=O)Nc1ccccc1OC | 0.249
Oc1oc(-c2ccccc2)nc1/C=N/c1nccs1 | 1.54
O=C(Nc1ccc(N2CCOCC2)cc1)C1CCCN(S(=O)(=O)c2ccccc2)C1 (stereo not drawn) | 0.446
c1nnnn1C12CC3CC(CC(C3)C1)C2 | 0.487
Cc1nnc2sc(SCc3ccccc3)nn2c1=O | -0.0579
CC1(C)Cc2nc3sc4c(SCC(=O)NCc5ccco5)ncnc4c3cc2CO1 | -0.999
Oc1ccccc1CNc1ccc(Br)cn1 | 5.86 (active)
O=C(N/N=C/C1CCCCC1)c1cc(Cl)ccc1O | 0.618
Cc1ccc(CNC(=O)c2ccccc2NS(C)(=O)=O)cc1 | -0.309

Compound | z-score
COC(=O)c1ccccc1NC(=S)NC(NC(=O)c1ccco1)C(Cl)(Cl)Cl (stereo not drawn) | 15.3 (active)
Cc1[nH]n(-c2ccc(Cl)cc2)c(=O)c1/C=N/c1nnc(-c2ccccc2)s1 | 8.81 (active)
COc1ccc(CC(=O)Nc2cc(=O)n(C)c(=O)n2C)cc1 | 2.78
COc1ccc(OC)c(NC(=O)CSCc2cnn(-c3ccccc3)c2-n2cccc2)c1 | 0.126
CCc1cccc(CC)c1NC(=O)COC(=O)c1ccc2c(c1)S(=O)(=O)c1ccccc1C2=O | -0.326
Cc1nc2ccc(NS(=O)(=O)c3ccc(C)c(C)c3)cc2s1 | -0.187
Cc1cc(N2CCCCC2)nc2ccc(NC(=O)c3ccc(Br)o3)cc12 | -1.58
C=CCNC(=S)Nc1ccc2nc(C)c(C)nc2c1 | 0.0978
O=c1c2oc3ccccc3c2[nH]c(=S)n1-c1ccccc1 | 0.645
O=C(CC(=O)c1ccccc1O)c1ccc(F)cc1 | 7.61 (active)
Cc1ccc(NC(=O)c2ccc(COc3ccc4c(c3)CCC4)cc2)c(C)c1 | 3.36 (active)
COc1ccsc1C(=O)N1CCN(Cc2ccc3c(c2)OCO3)CC1 | -0.0804
CCOC(=O)Cn1c(=O)oc2cc(S(=O)(=O)Nc3c(C)cc(C)cc3C)ccc21 | -0.223
O=C(NC(C(=O)O)c1ccccc1)c1ccccc1 (stereo not drawn) | 0.488
O=C(CN1CCCCC1)Nc1ccc(S(=O)(=O)N2CCOCC2)cc1 | -0.0871
O=C(COc1ccc(Cl)cc1)Nc1nnc(-c2ccc3c(c2)CCCC3)o1 | -0.441
Cn1c(C(=O)NCCCN2CCc3ccccc3C2)cc2c(=O)n(C)c3ccccc3c21 | 0.807
O=C(Cn1c(=O)[nH]c2ccsc2c1=O)NC1CCCCC1 | -0.236
C/C(=N\NC(=O)COc1ccc(C(C)(C)C)cc1)c1ccc(-n2ccnc2)cc1 | 0.123
COCCN(CCOC)C(=O)CC(=O)N(CCOC)CCOC | 0.0459
O=C(Nc1cccnc1)Nc1ccccc1Cl | 0.0762
O=C1NC(=S)S/C1=C\c1ccc(SCc2ccccc2)o1 | 6.47 (active)
COCCOC(=O)C(C#N)c1nc2ccccc2nc1N1CCCC1 (stereo not drawn) | -0.268

Compound | z-score
COC(=O)c1sc2nc(-c3ccco3)ccc2c1N | 2.53
Cc1ccc(Cn2nnc3c(=O)[nH]c(C4CCN(S(=O)(=O)c5cc(C)ccc5C)CC4)nc32)cc1 | 0.616
Cc1cccc(NC(=O)COc2ccc(Br)cc2)n1 | -0.0989
Cc1csc(N(C(=O)c2ccc(S(=O)(=O)N(C)C)cc2)c2ccccc2)n1 | 0.4
O=C(COC(=O)c1sc2ccccc2c1Cl)NC1CCCCC1 | -0.479
CC(=O)Cc1nsc(NC(=O)c2cc(-c3ccc(Cl)c(Cl)c3)oc2C)n1 | -0.22
O=C(COC(=O)c1cccnc1Nc1cccc(C(F)(F)F)c1)NC1CCS(=O)(=O)C1 (stereo not drawn) | -0.275
COc1ccc2nc(NC(C)=O)sc2c1 | -0.0562
O=C1c2ccccc2OC2(C=Cc3ccccc3O2)N1Cc1ccccc1 (stereo not drawn) | 0.198
COc1cccc(NC(=O)c2ocnc2C)c1 | -0.0866
O=C(NC(=S)NCC1CCCO1)c1ccc(Cl)cc1Cl (stereo not drawn) | -0.218
Cc1ccc2cccc(N=Cc3c(C)[nH]n(-c4ccccc4)c3=O)c2n1 | 0.282
Cc1ccc(NC(=O)CN2C(=O)N/C(=C/c3ccc(C)s3)C2=O)cc1 | 0.22
C=CCN(CC=C)S(=O)(=O)c1ccc(NC(=S)NC(=O)c2ccco2)cc1 | 10.3 (active)
O=C(Cc1ccccc1)Nc1nc(-c2cccs2)cs1 | 2.99
Cc1ccc(NC(=O)COC(=O)C2CC3C=CC2C3)cc1S(=O)(=O)N1CCCCC1 (stereo not drawn) | 2.02
CCOC(=O)CSc1nnc(NC(=O)c2cccc([N+](=O)[O-])c2C)s1 | 0.774
CCOc1ccc(CN(Cc2ccco2)S(=O)(=O)c2ccc(-n3cnnn3)c(OC)c2)cc1 | 2.75
CCN(CC)C(=O)COc1cc(C)cc2oc(=O)cc(-c3ccccc3)c12 | -0.189
Cc1occc1C(=O)Nc1cccc(C(=O)O)c1 | -0.0368
Cc1ccc(C(=O)N/N=C/c2ccc([N+](=O)[O-])s2)cc1 | -0.176
COC(=O)c1ccc(/C=N/NC(=O)CC(=O)NCC(C)C)cc1 | -0.0626
Cc1ccc(Nc2nc(N)nc(CC#N)n2)cc1 | 0.115

Compound | z-score
CCCCNC(=O)c1ccccc1Cl | -0.135
Cc1ccc(C(=O)NNC(=S)NC(=O)COc2ccccc2)cc1 | 6.25 (active)
Cn1cccc1/C=N/n1c(-c2ccc(Cl)cc2Cl)n[nH]c1=S | 2.46
COc1cc(S(=O)(=O)N(Cc2ccccc2)Cc2ccccn2)ccc1-n1cnnn1 | -0.0596
CCOc1cc(-c2conc2N)cc(OCC)c1OCC | 0.888
Cc1ccc(Cl)cc1NC(=O)CSC(N)=O | 0.476
CCn1c(SCc2ccc([N+](=O)[O-])cc2)nnc1C(C)NC(=O)c1ccc(C)cc1 (stereo not drawn) | -0.256
CCOc1ccc(/C=C/C(=O)NCCc2ccc(OC)c(OC)c2)cc1 | -0.114
O=C(Nc1ccc(N2CCOCC2)cc1)C1CC1 | 0.35
COc1ccc(/C=C/C(=O)NC(=S)NNC(=O)c2ccco2)cc1 | 0.921
CNc1ccc(Br)cc(C(=O)/C=C/c2ccc3c(c2)OCO3)c1=O | 0.111
O=C(OCCN1C(=O)c2cccc3c(N4CCOCC4)ccc(c23)C1=O)c1ccccc1Cl | -0.723
CC(c1ccccc1)N1C(=O)c2ccc(C(=O)NCc3ccco3)cc2C1=O (stereo not drawn) | -0.54
COc1ccccc1CC(=O)N(CCC#N)CCC#N | -0.512
O=C(CSCc1ccccc1Br)N/N=C/c1ccc2c(c1)OCO2 | -0.0558
CC1CCC(=C(C#N)C(=O)Nc2cccc(Cl)c2)CC1 (stereo not drawn) | -0.314
COc1ccc(C(=O)NN2C(=O)C3CCC(C)(C2=O)C3(C)C)cc1 (stereo not drawn) | -0.0665
O=C(COc1c(Br)cc(Br)c2cccnc12)N1CCc2ccccc2C1 | 3.14 (active)
CCOCCCNC(=O)CCCOc1ccccc1 | 0.0157
Clc1ccc(C2=Nn3c(nnc3-c3cccs3)SC2)cc1 | -0.153
Cc1ccc2cccc(NC(=S)NC(=O)c3ccn(C)n3)c2n1 | 6.02 (active)
